Here are results for 112 sequences from paper PMC5836133, “The intracellular immune receptor Rx1 regulates the DNA-binding activity of a Golden2-like transcription factor”.

Whole data set: some 16,000 sequences, median “e-score” near -0.044, cut for the highest 2% near 0.38. The sample holds the highest values, similar sequences and a random draw of the others, so the mix is not that of the screen.

This assay concerns the target T1, GST-NbGlk1(82-244) (Nicotiana benthamiana).
T1 chain: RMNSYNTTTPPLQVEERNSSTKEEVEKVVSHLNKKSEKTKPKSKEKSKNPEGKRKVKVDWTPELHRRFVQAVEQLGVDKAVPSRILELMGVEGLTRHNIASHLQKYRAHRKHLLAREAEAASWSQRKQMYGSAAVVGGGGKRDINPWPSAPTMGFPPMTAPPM
The assay can be described thus: protein-binding microarray; NbGlk1 is a Golden2-like transcription factor of Nicotiana benthamiana; high values mean tight binding. The following applies: protein: recombinant; tags: GST (pTH6838); dsDNA, one strand shown.
Consider ATATCGAC, for which the binding signal was 0.32 ± 0.00903 E-score. With ATAGATAC, the binding signal was determined as 0.26 ± 0.0116 E-score.

As to AGGCGGAT, the binding signal came to 0.206 ± 0.0564 E-score.

Regarding ATTCACAA, the binding signal stood at 0.218 ± 0.0225 E-score. The same measure for CAATCTAG: 0.3742 ± 0.000815 E-score. The same measure for AATCAGGT: 0.32 ± 0.0381 E-score. The same measure for ATATGCTG: 0.258 ± 0.0732 E-score.

Regarding ATAGAATC, the binding signal is 0.397 ± 0.032 E-score. Regarding ATCTGGAG, the binding signal came out at 0.225 ± 0.0674 E-score. Take ACATGTGA: the binding signal was determined as 0.201 ± 0.017 E-score. The same measure for CAAATCAC: 0.272 ± 0.0674 E-score; for ATAGATTC: 0.437 ± 0.0195 E-score; for AGAAGATC: 0.383 ± 0.0277 E-score. For the sequence AAGATCAC, the binding signal is 0.225 ± 0.0928 E-score.

Take AATCTCAG: the binding signal stood at 0.428 ± 0.00714 E-score. The same measure for ACCGGATA: 0.262 ± 0.0765 E-score; for AGATTATC: 0.398 ± 0.0119 E-score. Consider AGATTGTA, for which the binding signal was determined as 0.3324 ± 0.00276 E-score. For the sequence AATATCCG, the binding signal came to 0.426 ± 0.013 E-score. For AAATCCTG, the binding signal stood at 0.4223 ± 0.00332 E-score. Under ATATCACG stands 0.347 ± 0.0113 E-score; under AAATCCAC, 0.43 ± 0.0323 E-score; under ATCCAGTG, 0.221 ± 0.123 E-score. ATCTCAGC: the binding signal came out at 0.22 ± 0.0276 E-score. For AACGCAAT, the binding signal was 0.344 ± 0.0179 E-score. As for ATTCGCCA, the binding signal was 0.278 ± 0.00941 E-score. In the case of AAAATAAT, the binding signal turned out to be 0.205 ± 0.0493 E-score. As to ATACGTTA, the binding signal stood at 0.277 ± 0.00931 E-score. ATGGTATC: the binding signal came to 0.2 ± 0.0619 E-score. Consider ATATTCAC, for which the binding signal came out at 0.208 ± 0.132 E-score. With AAATCTGT, the binding signal was 0.446 ± 0.00579 E-score.

ATCCTAAC: the binding signal came out at 0.254 ± 0.069 E-score. Consider ATTCCCGG, for which the binding signal came to 0.283 ± 0.0331 E-score.

As to ACGATTAC, the binding signal is 0.407 ± 0.0433 E-score.

ATCCAAAC: the binding signal is 0.241 ± 0.133 E-score. Under AAGATATG stands 0.352 ± 0.0302 E-score; under ATAAGGAT, 0.22 ± 0.0746 E-score.

Consider AGAAATCA, for which the binding signal is 0.3794 ± 0.00281 E-score.

For ATCTTAAA, the binding signal turned out to be 0.272 ± 0.0208 E-score. The same measure for ACAATCCC: 0.2757 ± 0.00233 E-score; for ACACAATA: 0.226 ± 0.0401 E-score.

AATCAAAA: the binding signal turned out to be 0.296 ± 0.0471 E-score. Under AAAGAAAT stands 0.26 ± 0.02 E-score. Under AAACGGAT stands 0.245 ± 0.00295 E-score; under ATTTCAAG, 0.23 ± 0.00665 E-score; under ACCAAGAT, 0.289 ± 0.0649 E-score.

Consider AACGATAT, for which the binding signal was determined as 0.29 ± 0.015 E-score.

AGAGGAAT: the binding signal stood at 0.21 ± 0.0368 E-score. For the sequence AATCTATA, the binding signal is 0.402 ± 0.0321 E-score. The same measure for AAAATCTA: 0.4582 ± 0.0038 E-score; for AGATTTTA: 0.414 ± 0.0235 E-score; for ATCCTCTA: 0.342 ± 0.0176 E-score. Under ATCGCGAC stands 0.287 ± 0.126 E-score. ATCCTTAC: the binding signal worked out at 0.266 ± 0.0362 E-score. The same measure for AAATCTTC: 0.446 ± 0.0208 E-score. For ATCTGCTA, the binding signal was found to be 0.331 ± 0.0558 E-score.

Turning to AAGAATCT, the binding signal turned out to be 0.449 ± 0.0147 E-score. Turning to ACTGTGAT, the binding signal is 0.208 ± 0.0601 E-score. Regarding AATCCAGG, the binding signal is 0.415 ± 0.00511 E-score.

In the case of AATCTCAC, the binding signal was determined as 0.394 ± 0.0342 E-score. Turning to ACCCAGAT, the binding signal came to 0.247 ± 0.0788 E-score.

On to ATCCGTTA, for which the binding signal is 0.315 ± 0.0322 E-score. The same measure for CAATCGAA: 0.202 ± 0.113 E-score; for ATTCCACG: 0.222 ± 0.06 E-score; for ATCGAGAT: 0.327 ± 0.0101 E-score.

AAATCAAT: the binding signal was found to be 0.31 ± 0.0292 E-score.

As to AGCGATCC, the binding signal was 0.274 ± 0.0142 E-score. As to ATCAGTGA, the binding signal is 0.218 ± 0.0932 E-score. On to ATCGCGAG, for which the binding signal is 0.33 ± 0.00694 E-score. On to AAAGATCG, for which the binding signal turned out to be 0.278 ± 0.0495 E-score. The same measure for ATCCCAAT: 0.201 ± 0.0789 E-score; for ATCTGCAT: 0.31 ± 0.0522 E-score. Consider AAGATCCC, for which the binding signal was 0.333 ± 0.0797 E-score. Under AAAAATCT stands 0.4495 ± 0.00385 E-score. The same measure for AGTCAGAT: 0.208 ± 0.0487 E-score; for AATCAACA: 0.259 ± 0.102 E-score; for AATCAAAG: 0.221 ± 0.0254 E-score. Under AAATCCCT stands 0.354 ± 0.00608 E-score; under AGGAATCA, 0.32 ± 0.0361 E-score; under AGAGATCC, 0.346 ± 0.0193 E-score. For the sequence AATATTAT, the binding signal was determined as 0.211 ± 0.0854 E-score. Under AATCGCGA stands 0.376 ± 0.0188 E-score; under AAATCGAC, 0.341 ± 0.00515 E-score; under CAAATCGC, 0.32 ± 0.038 E-score. ATGAGATA: the binding signal was 0.20921 ± 0.000115 E-score. Regarding AGCAAATC, the binding signal amounted to 0.4187 ± 0.000896 E-score. For AGGAGGAT, the binding signal came to 0.244 ± 0.0559 E-score.

Turning to ACTCAGAT, the binding signal turned out to be 0.255 ± 0.0118 E-score.

As to CAATCGCG, the binding signal turned out to be 0.2571 ± 0.00241 E-score. Under AGGGGAAT stands 0.32 ± 0.0496 E-score; under ATCCAGCC, 0.215 ± 0.0455 E-score; under ATTTATTG, 0.216 ± 0.0481 E-score. For the sequence CAATCCAC, the binding signal was determined as 0.328 ± 0.0614 E-score. The same measure for ATAGGAAT: 0.275 ± 0.0501 E-score; for ATATCGAG: 0.296 ± 0.0718 E-score; for ATATATTA: 0.229 ± 0.0313 E-score.

Take ATACGCAA: the binding signal was determined as 0.311 ± 0.105 E-score. As for ATCCTAAT, the binding signal came to 0.248 ± 0.0062 E-score. For ATTTCATA, the binding signal turned out to be 0.353 ± 0.0105 E-score. Under CAATCAGC stands 0.22 ± 0.0614 E-score; under AACAAGAT, 0.228 ± 0.0325 E-score.

On to AGTAAAAT, for which the binding signal worked out at 0.292 ± 0.0131 E-score. The same measure for AGAATCCG: 0.4779 ± 0.0039 E-score; for AATATCAC: 0.34 ± 0.00742 E-score. As to AAAATTCG, the binding signal worked out at 0.282 ± 0.0182 E-score.

AAATCGGT: the binding signal was 0.325 ± 0.0221 E-score.

ATTTCACG: the binding signal was 0.242 ± 0.0818 E-score. Consider CAAATATG, for which the binding signal stood at 0.212 ± 0.061 E-score.

With ATCAGAAA, the binding signal is 0.272 ± 0.108 E-score. Under ATCCTACA stands 0.298 ± 0.0179 E-score; under ATCGCTTC, 0.206 ± 0.0242 E-score. Turning to ATCCTATC, the binding signal worked out at 0.258 ± 0.104 E-score.
